Experimental data reported in the supplement of paper PMC6555819.

What was measured:
Assay in all cases: PBM binding z-score (relative to random genomic background probes); higher = stronger binding; sequences stand for … in GC…GCGATTGACAGCGTAGAATGAAGG
[1] = test system: PPARg:RXRa DBDmut IVT, anti-RXR (DBD mutation: RXRa K156A/R161A, NR concentration 270 nM, RXRa partner concentration 90 nM)
How it was run: (§1)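 The probes on custom Agilent 4×180K protein-binding microarrays were double-stranded, with 34-nt variable regions bearing direct-repeat seeds, single-nucleotide variants, half-site ablations and random human genomic background sequences. Incubation lasted 1 h with ligand-free nuclear receptor dimers in PBS pH 7.4, 2% milk, 0.02% Triton X-100, 1 mM DTT, 0.2 mg/mL BSA and 0.4 mg/ml salmon testes DNA. Antibodies against each partner (one per run) detected bound dimers, and fluorescence scans were regression-normalized. Binding z-scores take the random background probes as reference.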

[2] = test system: PPARg:RXRa IVT, anti-PPARg (NR concentration 270 nM, RXRa partner concentration 90 nM)
How it was run: as §1

[3] = test system: PPARg DBDmut:RXRa IVT, anti-PPARg (DBD mutation: PPARg1 K132A/R137A, NR concentration 270 nM, RXRa partner concentration 90 nM)
How it was run: as §1

[4] = test system: PPARg DBDmut IVT, anti-PPARg (DBD mutation: PPARg1 K132A/R137A, NR concentration 270 nM)
How it was run: as §1

[5] = test system: PPARg homodimer (NR concentration 180 nM)
How it was run: as §1

[6] = test system: PXR:RXRa (NR concentration 270 nM, RXRa partner concentration 90 nM)
How it was run: as §1

[7] = test system: PXR homodimer (NR concentration 270 nM)
How it was run: as §1

[8] = test system: RARa:RXR (NR concentration 270 nM, RXRa partner concentration 90 nM)
How it was run: as §1

[9] = test system: RARa homodimer (NR concentration 270 nM)
How it was run: as §1

[10] = test system: RARb:RXRa (NR concentration 270 nM, RXRa partner concentration 90 nM)
How it was run: as §1

[11] = test system: RARb homodimer (NR concentration 270 nM)
How it was run: as §1

[12] = test system: RARg:RXRa (NR concentration 270 nM, RXRa partner concentration 90 nM)
How it was run: as §1

[13] = test system: RARg homodimer (NR concentration 270 nM)
How it was run: as §1

[14] = test system: RXRa DBDmut IVT, anti-RXR (DBD mutation: RXRa K156A/R161A, NR concentration 90 nM)
How it was run: as §1

[15] = test system: RXRa homodimer (NR concentration 180 nM)
How it was run: as §1

[16] = test system: THRa:RXRa (NR concentration 90 nM, RXRa partner concentration 90 nM)
How it was run: as §1

[17] = test system: THRa homodimer (NR concentration 90 nM)
How it was run: as §1

[18] = test system: VDR homodimer (NR concentration 270 nM)
How it was run: as §1

Sequence	PBM binding z-score [1]	PBM binding z-score [2]	PBM binding z-score [3]	PBM binding z-score [4]	PBM binding z-score [5]	PBM binding z-score [6]	PBM binding z-score [7]	PBM binding z-score [8]	PBM binding z-score [9]	PBM binding z-score [10]	PBM binding z-score [11]	PBM binding z-score [12]	PBM binding z-score [13]	PBM binding z-score [14]	PBM binding z-score [15]	PBM binding z-score [16]	PBM binding z-score [17]	PBM binding z-score [18]
TCTAGTTGGTCACGGAGATCACACACGACGGGTA	2.55	2.3	0.815	0.952	0.853	0.363	0.241	0.735	0.576	1.57	1.07	1.07	1.4	0.762	1.19	0.155	0.328	0.211
CGTCCAAGGTCAATGCTATGTCAGTGAAAGCATT	2.87	3.43	-0.154	0.266	2.06	3.61	0.424	3.88	0.262	5.07	4	5.86	6.28	3.14	4.94	3.81	1.93	2.37
GCGACTGGGGCATGAGCAGGTTACCATAACTTAA	3.82	3.4	-0.58	-0.475	0.287	0.134	-0.328	0.416	-0.578	0.781	0.894	0.84	0.396	-0.489	0.385	0.664	-0.144	-0.116
CGTCCAAGGTCAAACGTCAGTGAAGAGATGACGG	4.12	4.1	0.591	-0.466	2.61	4.43	0.834	5.04	0.465	5.22	3.94	6.09	6.4	3.98	6.29	3.76	2.1	3.22
GCGACTGGGGCACCAGCAGGTTACCATAACTTAA	4.23	4.22	-0.601	-0.596	-0.202	0.0556	-0.64	0.555	-0.588	1.05	0.971	1.13	0.678	-0.795	0.401	1.07	-0.0837	-0.699
GATACATGGTCAAGGCCAGAGTACGCGTATTGAT	0.0376	0.621	-0.439	0.11	-0.243	-0.158	-0.13	-0.204	-0.125	1.25	0.856	0.785	0.985	-0.244	0.439	0.149	-0.41	0.0812
AGAACGAGGTTAAGATCAGGGAAACAGAATACAT	1.95	2.16	1.47	0.398	0.757	1.27	0.776	1.89	0.576	1.91	1.12	2.15	1.62	1.03	2.45	2.36	0.55	0.771
TCGATTAGGTTAGTCGGGGCATTCAGCCAACATA	2.2	0.996	0.0217	-0.0761	0.302	0.39	0.0297	0.45	-0.0114	0.705	0.609	0.149	0.141	1.32	0.147	1.4	0.446	0.465
ATCTCTTGGTAACCAAGTTCAGTGAATGCCGAAC	-0.417	0.552	0.44	0.768	0.28	1.92	2.1	0.475	-0.473	0.956	1.4	0.23	0.417	1.2	0.509	0.819	0.000236	2.57
CCAGACAGGTGAGAAGCTAACTCAGCCTCGATTA	1.24	0.141	-0.708	-1.08	0.381	-0.471	-0.163	-0.265	0.766	0.227	0.0853	-0.181	0.0316	-0.135	0.129	0.183	-0.194	-0.0982
ACAGACAGGTGAGTGAAGGTAACTCAACTGGACG	0.567	0.507	-0.777	-0.0154	-0.369	-0.316	-0.108	0.0758	-0.165	0.486	0.036	0.211	0.661	-0.368	0.324	1.75	-0.422	-0.644
TCTTGTAGATCAAAGGTTAACAAAGCCGAAGCCT	2.15	4.38	1.04	0.514	1.03	2.26	0.125	3.03	1.01	2.09	1.66	1.93	1.09	0.706	3.2	1.32	-0.41	-0.185
CAAACTACGTCACGAAAGGTCAAAGTCGAATGAC	0.398	2.49	1.4	1.92	3.68	5.52	1.91	6.35	2.63	4.43	4.48	5.61	5.12	1.05	6.68	3.93	1.11	2.66
TCATGTAGATCAGCAGGTTAAGAAAGCTGGCCAA	1.87	0.284	-0.501	-0.804	0.238	0.193	0.00655	0.125	-0.0627	0.286	-0.0199	-0.0908	-0.0942	0.626	0.381	0.195	-0.553	-0.749
ATCTCTAGGTAAAAGTTCCGTGAATCCCGAGGAT	2.32	1.72	0.769	1.67	0.967	-0.0655	0.269	0.0824	0.505	0.237	-0.157	0.0505	0.279	0.162	0.162	0.383	0.302	0.13
TCATATAGGTAAACAGGTGAACGTCCGTAAGTTA	5.34	5.19	1.47	1	1.69	1.09	0.569	1.4	1.29	0.977	0.948	0.887	0.712	1.31	1.28	1.12	0.353	0.243
ATATCTAGGTTATCGGGTCATTCAGTTTGCGCAT	7.52	7.5	1.81	3.17	3.91	3.94	8.08	3.87	2.26	2.89	3.52	3.54	2.81	1.81	3.51	3.67	3.5	4.19
CCTACTGGGCCATCAGGGCATTGATATCAACGTT	3.95	3.99	0.633	0.588	-0.00622	-0.679	-0.548	-0.889	-0.828	0.358	0.404	0.0558	0.438	-0.959	-0.308	0.292	-0.276	-0.114
CGAAAGAGGGCATGAGTTGATAGCAAATGCCGAT	2.11	1.03	0.384	-0.376	-0.223	0.604	-0.0785	0.777	-0.0626	2.08	1	1.76	1.96	1.67	1.27	0.416	-0.334	1.1
GCAAGCAGGCCATTTGGGTCACTCAATGACGGGC	1.67	2.35	-0.319	-0.988	0.0293	0.422	0.0274	0.6	-0.747	1.33	1.76	0.948	1.18	-0.0801	0.769	1.79	0.53	0.402
CGAAATAGGTCAAGGACAGTGAATCTCCGCACGC	7.8	7.31	2.5	0.573	3.31	2.69	0.113	3.82	1.59	4.51	3.69	5.2	6.01	1.55	4.67	3.1	1.7	0.593
ACTAGTTCGTCAGCTGAGGTCACACACAATTCGG	0.735	2.22	0.493	1.22	2.47	5.11	2.76	4.66	1.82	3.52	4.27	4.08	3.93	3.38	4.37	4.66	5.07	4.73
TCATATAGGTAATACTGGTGAAAGTCGGCATCTA	3.8	2.46	1.36	0.717	0.814	0.689	-0.083	0.73	0.536	0.451	-0.0217	0.407	0.265	1.59	0.819	0.113	-0.05	0.596
ACTTGCAGGCCAAGTTTGGGTCACTCAAACAAAG	2.37	1.92	0.338	0.0722	0.632	0.858	-0.0999	1.61	-0.63	2.05	2.46	2.6	1.88	0.31	1.01	2.53	1.22	0.527
AGAATGAGGTTACCAAAGATCAGGGGAACGCTTG	3.68	3.55	0.871	0.161	0.699	1.59	-0.0783	2.04	0.232	2.18	1.08	2.1	1.75	1.25	2.79	2.87	0.753	0.0393
GCATATAGGTAATACAAGCTGAAAGTCCGATTGT	3.93	2.4	0.865	0.595	0.219	-0.13	-0.000493	0.243	0.388	-0.475	-0.29	0.165	0.41	0.344	0.524	-0.299	-0.467	-0.000967
CCTAGCAGGCCAACCTGGGTCACTCAAGGCTTGA	1.14	1.46	-0.885	-0.95	0.425	1.46	-0.576	1.44	0.141	1.96	2.56	1.54	2.02	-0.209	1.23	3.63	0.233	-0.163
TCTCGGAGGACACGAAGGTCCGAGCTTTCCAGAG	1.24	-0.478	-0.785	-1.37	-0.731	-0.253	-0.438	-0.322	-1.26	1.56	0.577	0.296	1.3	0.546	-0.235	1.26	-0.0585	-0.315
CAGCCTAGGTCAGGGACAGTATAGGAGGAACGTT	1.29	1.68	-0.599	-0.73	0.801	0.546	-0.219	1.22	0.00135	3.4	2.6	3.02	3.8	0.364	1.77	2.37	0.952	0.0373
